What all share (test): yeast three-hybrid, YBZ-1, SC-Leu-His + 0.5 mM 3-AT, 4 days
Holding throughout (settings): tags: N-Gal4 AD-HA kept; label: inside an RPR1-promoter hybrid RNA with tandem MS2 sites; ssRNA

One assay addresses PUM1 PUF domain R3-GPQ (Homo sapiens, UniProt Q14671 828-1176, C935G;R936P). An outline of the steps:
(§1)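 The interaction score is the logarithmic change in variant frequency from input to selection. It uses log2, with a pseudocount of 1 for absent variants, and frequencies came from PCR-amplified, Illumina-sequenced repeat regions. The libraries were Pumilio-1 PUF domains randomized at the three base-contacting residues per repeat, co-expressed with matching RNA elements in strain YBZ-1 (LexA–MS2 coat fusion, HIS3 reporter). Plating lasted four days on SC-Leu (input) or SC-Leu-His + 0.5 mM 3-AT (selection).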

The next assay concerns the target PUM1 PUF domain R3-EFS (Homo sapiens, UniProt Q14671 828-1176, C935E;R936F;Q939S). The essentials: as §1
The target of a further assay is PUM1 PUF domain R5-GRC (Homo sapiens, UniProt Q14671 828-1176, C1007G;Q1011C). An outline of the steps:
as §1

Another assay has as its target PUM1 PUF domain R5-NTR (Homo sapiens, UniProt Q14671 828-1176, C1007N;R1008T;Q1011R). An outline of the steps: as §1
The target in another assay is PUM1 PUF domain R5-RQM (Homo sapiens, UniProt Q14671 828-1176, C1007R;R1008Q;Q1011M). The essentials: as §1
The target of another assay is PUM1 PUF domain R5-IFM (Homo sapiens, UniProt Q14671 828-1176, C1007I;R1008F;Q1011M). An outline of the steps: as §1
The next assay addresses PUM1 PUF domain R8-WYR (Homo sapiens, UniProt Q14671 828-1176, N1122W;Q1126R). The essentials:
as §1

The target in a further assay is PUM1 PUF domain R1-SPK (Homo sapiens, UniProt Q14671 828-1176, R864P;Q867K). An outline of the steps:
as §1

In a further assay the target is T1, PUM1 PUF domain R6-CYE (Homo sapiens, UniProt Q14671 828-1176, N1043C;Q1047E).
T1 sequence: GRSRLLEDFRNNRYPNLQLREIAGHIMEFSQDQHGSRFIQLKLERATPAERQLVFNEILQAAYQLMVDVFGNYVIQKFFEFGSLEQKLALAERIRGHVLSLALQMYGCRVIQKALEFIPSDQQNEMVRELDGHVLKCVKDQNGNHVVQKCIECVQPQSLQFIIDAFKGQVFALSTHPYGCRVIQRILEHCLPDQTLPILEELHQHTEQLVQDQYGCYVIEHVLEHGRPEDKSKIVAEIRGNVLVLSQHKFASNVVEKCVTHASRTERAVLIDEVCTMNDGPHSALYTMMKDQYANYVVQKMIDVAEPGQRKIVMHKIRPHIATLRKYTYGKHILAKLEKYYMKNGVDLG
The essentials:
as §1

The next assay addresses PUM1 PUF domain R2-RTS (Homo sapiens, UniProt Q14671 828-1176, N899R;Y900T;Q903S). The essentials:
as §1

Regarding “GGCUAGAACUAGUGGAUCCCCCGGCGCCCGGCGGCUCGAGCCCGGGUAAGUGUAAGUAGUCUGCAUGCCGCCGGGCGCCAUGCCUGCAGGUCGACUCUAGAAAACAUG”, the binding signal with PUM1 PUF domain R3-GPQ was 3.73 log2 enrichment (interaction score); in the assay with PUM1 PUF domain R3-EFS it was 3.82 log2 enrichment (interaction score).

Take “GGCUAGAACUAGUGGAUCCCCCGGCGCCCGGCGGCUCGAGCCCGGGUAAGUGUCAAUAGUCUGCAUGCCGCCGGGCGCCAUGCCUGCAGGUCGACUCUAGAAAACAUG”: the results for the binding signal with PUM1 PUF domain R5-GRC, in the assay with PUM1 PUF domain R5-NTR and in the assay with PUM1 PUF domain R5-RQM were 0.62 log2 enrichment (interaction score), 5.46 log2 enrichment (interaction score) and 4.46 log2 enrichment (interaction score), respectively.

As to “GGCUAGAACUAGUGGAUCCCCCGGCGCCCGGCGGCUCGAGCCCGGGUAAGUGUAAUUAGUCUGCAUGCCGCCGGGCGCCAUGCCUGCAGGUCGACUCUAGAAAACAUG”, the binding signal with PUM1 PUF domain R3-GPQ is 1.42 log2 enrichment (interaction score); with PUM1 PUF domain R3-EFS, 4.44 log2 enrichment (interaction score).

For the sequence “GGCUAGAACUAGUGGAUCCCCCGGCGCCCGGCGGCUCGAGCCCGGGUAAGUGUAAAUAGUCUGCAUGCCGCCGGGCGCCAUGCCUGCAGGUCGACUCUAGAAAACAUG”, the binding signal with PUM1 PUF domain R5-GRC was 4.07 log2 enrichment (interaction score); in the assay with PUM1 PUF domain R5-IFM, 2.52 log2 enrichment (interaction score); with PUM1 PUF domain R8-WYR, 4.75 log2 enrichment (interaction score); in the assay with PUM1 PUF domain R3-GPQ, 4.19 log2 enrichment (interaction score); in the assay with PUM1 PUF domain R5-RQM, 2.06 log2 enrichment (interaction score); in the assay with PUM1 PUF domain R3-EFS it was 2.99 log2 enrichment (interaction score).

On to “GGCUAGAACUAGUGGAUCCCCCGGCGCCCGGCGGCUCGAGCCCGGGUAAGUGUAAAUCGUCUGCAUGCCGCCGGGCGCCAUGCCUGCAGGUCGACUCUAGAAAACAUG”, for which the binding signal in the assay with PUM1 PUF domain R1-SPK was 2.31 log2 enrichment (interaction score).

As for “GGCUAGAACUAGUGGAUCCCCCGGCGCCCGGCGGCUCGAGCCCGGGUAAGUGGAAAUAGUCUGCAUGCCGCCGGGCGCCAUGCCUGCAGGUCGACUCUAGAAAACAUG”, the binding signal in the assay with PUM1 PUF domain R6-CYE is 2.53 log2 enrichment (interaction score).

Regarding “GGCUAGAACUAGUGGAUCCCCCGGCGCCCGGCGGCUCGAGCCCGGGUAAGUGUUAAUAGUCUGCAUGCCGCCGGGCGCCAUGCCUGCAGGUCGACUCUAGAAAACAUG”, the binding signal with PUM1 PUF domain R5-GRC is 4.6 log2 enrichment (interaction score).

Turning to “GGCUAGAACUAGUGGAUCCCCCGGCGCCCGGCGGCUCGAGCCCGGGUAAGUGUGAAUAGUCUGCAUGCCGCCGGGCGCCAUGCCUGCAGGUCGACUCUAGAAAACAUG”, in the assay with PUM1 PUF domain R5-GRC, the binding signal is 1.57 log2 enrichment (interaction score).

Regarding “GGCUAGAACUAGUGGAUCCCCCGGCGCCCGGCGGCUCGAGCCCGGGUAAGUGUAAAGAGUCUGCAUGCCGCCGGGCGCCAUGCCUGCAGGUCGACUCUAGAAAACAUG”, in the assay with PUM1 PUF domain R2-RTS, the binding signal was 3.27 log2 enrichment (interaction score).

Consider “GGCUAGAACUAGUGGAUCCCCCGGCGCCCGGCGGCUCGAGCCCGGGUAAGCGUAAAUAGUCUGCAUGCCGCCGGGCGCCAUGCCUGCAGGUCGACUCUAGAAAACAUG”, for which, in the assay with PUM1 PUF domain R8-WYR, the binding signal was 4.97 log2 enrichment (interaction score).
